For 40 sequences, sensor-assay potency score (higher = more potent) results are on record in the OligoGym collection.
Also: reference of the scale not given here.

The target of the first assay is BZW1. The assay can be described thus: pooled miR-30 sensor sort-seq; sequence = guide strand. Particulars: shRNA.
As for TTGCTCAAGGAAAACACTCTTC, the sensor-assay potency score (higher = more potent) was -0.371.
Same read-out and setting: in the case of TTAACTTGTTAAAAACCTGAGC it was -0.612; in that of TGAAACTCCTTCTTTAACCAAA, -0.866.
On the same count and under the same terms, the value for TTCTTCAGCATTTTTGAGCCAT was -0.303; that for TAATACAGTCTTGAAACTGAGT was -0.709.
Same read-out and setting: the value for TTATCCATGCTGACTTTCCGAA was -0.947.

A further assay has as its target C10orf129. The description is as above. The note with it: shRNA.
With AACTTCTTGAAATCCAACCACC, the sensor-assay potency score (higher = more potent) was -1.25.
Still for that read-out and setting: in the case of ATAGCTCTTATCTGACACCAGG it was -1.02; in that of TGTAGGTCTGCTTTGGAGGGGC, -0.275.
Still for that read-out and setting: the value for TTCTTGAAATCCAACCACCCAT was -0.764; that for TAGCTCTTATCTGACACCAGGA was -0.145.
Sequence TTTAGAACAGTCTCAGGGCAGA registered a sensor-assay potency score (higher = more potent) of -0.497.
AACTTGAATCAACTTCTTGAAA: the sensor-assay potency score (higher = more potent) was -1.71.
Still for that read-out and setting: the value for TTATCTGACACCAGGAGCTTGG was -0.78; that for TACATCTCTGGATTTGCAGATA was -0.615.
TCTTGAAATCCAACCACCCATC yielded a sensor-assay potency score (higher = more potent) of -1.29.
The same measure, in the same setting: the value for ATACTGGGAATACTCGACCATT was -1.34.
Turning to TGACACAGAAACACACAGGCTC, the sensor-assay potency score (higher = more potent) came out at 0.78.

A further assay addresses C10orf27. Described as above. The note with it: shRNA.
With TCGAAATCCACAATCCCTGGGA, the sensor-assay potency score (higher = more potent) amounted to 0.448.
On the same count and under the same terms, in the case of TTTTGTAAAAGGTGATATCTTC it was -0.0398.
On the same count and under the same terms, the value for TTCGATGTCTTCTTCTCTGTGT was 0.791; that for TAAAAGGTGATATCTTCGTTTT was -1.08; that for TTTAGTAAGAGTTTTCACGGTA was 0.259.
In turn, TTGGATGTGGGTCACGTGCTGG had a sensor-assay potency score (higher = more potent) of -0.839.
Still for that read-out and setting: the value for TGATATCTTCGTTTTCTTCGGG was 0.224.
Same read-out and setting: the value for TATCTTCGTTTTCTTCGGGGAT was -0.791; that for TTCTTCTCTGTGTTCTGGCTTG was -0.353.
As for TTCTTCTCCAGTTTCAGCTCAG, the sensor-assay potency score (higher = more potent) was -0.249.
The same measure, in the same setting: the value for TTTCGCTTTTTGTAAAAGGTGA was -0.648; that for ATATCTTCGTTTTCTTCGGGGA was -0.103.

The next assay concerns the target C11orf49. The assay is described as above. Particulars: shRNA.
TTTCTGAGTGAGCTCCAGCGGG displayed a sensor-assay potency score (higher = more potent) of -0.907.
Still for that read-out and setting: in the case of TAGCTATTAGACACAAAGGGGT it was -0.34; in that of TTCTGAGTGAGCTCCAGCGGGA, -1.01; in that of TCGTCCATGAGCACAATCCTGG, -1.16.
The same measure, in the same setting: in the case of TTAGCTATTAGACACAAAGGGG it was -0.469.
Sequence TTGGCTAATATCTTCCCTGTTT had a sensor-assay potency score (higher = more potent) of -0.438.
Sequence AAATATTCAGTGAAGAACCTGG gave a sensor-assay potency score (higher = more potent) of 0.285.
As to TTTCACATGTTTGTTTAGCTAT, the sensor-assay potency score (higher = more potent) was -0.281.
The same measure, in the same setting: the value for TTCATGGTCAGCAAATCGCCAT was -0.72.
The same measure, in the same setting: the value for TTCTCCAACAGGCCACAGCGGT was -1.61.
